Screens (PubChem)
Pf growth 96h: P. falciparum growth inhibition at 96 hour, primary screen for plastid delayed-death inhibitors. P. falciparum luciferase reporter growth, 96 h. Potency, µM (titrated, usually from 28.7 µM), for inactives: at the highest dose activity change, negative = inhibition, most hits filed as inhibitors. actives 6.9% (n = 320,000)
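Infected RBCs, 2% Hct / 0.05% parasitemia final; luciferase-reporter P. falciparum; cpd 96 h, 37 C, 5% CO2; luciferase detection reagent; luminescence.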
AmpC inh no detg: AmpC beta-lactamase inhibition without detergent; Potency, µM (highest dose often 57.1 µM), inactives show at the highest dose activity change, negative = inhibition, most hits filed as inhibitors; actives 0.52% (n = 330,000); AmpC nitrocefin hydrolysis, absorbance 480 nm, 0.0001% Triton; AID 485341;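 also: plate controls were no compound for no effect and no enzyme for full effect; nearly all actives have a fitted effect of over 20% in size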
Target sequence (P00811 whole entry, looked up): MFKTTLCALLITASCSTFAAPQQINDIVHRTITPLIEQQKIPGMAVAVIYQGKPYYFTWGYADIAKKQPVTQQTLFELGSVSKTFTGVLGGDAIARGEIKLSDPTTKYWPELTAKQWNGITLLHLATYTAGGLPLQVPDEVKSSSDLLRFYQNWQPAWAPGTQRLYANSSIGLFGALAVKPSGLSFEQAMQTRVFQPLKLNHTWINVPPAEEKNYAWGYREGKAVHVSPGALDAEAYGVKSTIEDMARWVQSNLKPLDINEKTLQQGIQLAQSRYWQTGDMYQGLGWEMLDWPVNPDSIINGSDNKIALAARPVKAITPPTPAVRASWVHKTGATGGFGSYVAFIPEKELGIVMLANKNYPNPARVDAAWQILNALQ
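20 mM phosphate pH 7.0 + 0.01% (detergent screen) or 0.0001% Triton X-100; 5.3 nM AmpC reagent; cpd preinc 15 min RT; nitrocefin (800 uM stock) to start; A480 q20 s × 4 min; Activity was normalised to no-enzyme and no-compound control wells.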
AMA1 RON2 block: AMA1-RON2 (P. falciparum) interaction inhibition; AID 720542; actives 0.2% (n = 360,000); AlphaScreen AMA1-biotinylated RON2 peptide binding; Potency, µM (doses to about 58.2 µM), without a hit: at the highest dose activity change, negative = inhibition, hits mostly inhibitors;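 also: 0% = vehicle wells and -100% = peptide control; nearly all actives have a fitted effect of over 45% in size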
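AMA1 (3D7) with his tag at 25 nM final met compounds first, then biotinylated RON2 peptide at 25 nM; detection used donor plus acceptor beads, 10 µg/mL apiece, read by AlphaScreen after 30 min at room temperature.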
AmpC detergent: blocks E. coli AmpC beta-lactamase in detergent assay. P00811. AmpC hydrolysis of nitrocefin, absorbance 480 nm, 0.01% Triton. Potency, µM (series often up to 114 µM), for inactives: at the top dose activity change, negative = inhibition, usual class: inhibitors. actives 0.041% (n = 370,000);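 also: 0% = no-compound wells and -100% = no-enzyme wells; nearly all actives have a fitted effect of over 25% in size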
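AmpC (5.3 nM in the dispensed reagent) in 20 mM phosphate pH 7.0 with 0.01% (detergent screen) or 0.0001% Triton X-100 was preincubated with compounds for 15 min at room temperature. Nitrocefin was then added from an 800 uM solution, and hydrolysis was followed at 480 nm.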
HCV inhibitor: HCV inhibition; Potency, µM (titrated, usually from 41.8 µM), for inactives: at the top dose activity change, negative = inhibition, usual class: inhibitors; actives 3.4% (n = 340,000); Huh7.5.1 HCVcc-Cre infection, luciferase reporter, 44 h
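1,000 cells/well; 4 h culture; + compound; + HCVcc-Cre (~0.5 moi); 44 h; luciferase substrate, RT 15 min; read 15 sec.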
Pf growth 48h: P. falciparum growth inhibition at 48 hours (one generation); P. falciparum luciferase growth in erythrocytes, 48 h; Potency, µM (highest dose often 28.7 µM), without a hit: top-dose activity change, negative = inhibition, most hits filed as inhibitors; actives 5.9% (n = 310,000); AID 504832
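Luminescence readout; reporter = integrated firefly luciferase in P. falciparum. RBC culture at 2% hematocrit, 0.1% parasitemia final, 37 C/5% CO2; decreased signal taken as growth inhibition.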
* hit, by the source's call; i = inactive; ? = inconclusive; nt = not tested or not shown; [ ] = dose if it differs, or a comment. An excerpt weighted towards active compounds, which were near 11% of everything screened. Calls follow the shape of the dose curve; as a rule, active = well fitted curve in the direction sought with a large enough effect; inconclusive = small, poorly fitted or top-dose-only effect, or another doubt; inactive = no such curve, though single readings can be large; an effect the other way counts as inactive or inconclusive. Unless noted, % is scaled to controls: 0 for no effect and ±100 for the full control effect; potency is read from the fitted curve at half-maximal effect.

SMILES	Pf growth 96h	AmpC inh no detg	AMA1 RON2 block	AmpC detergent	HCV inhibitor	Pf growth 48h
CN1CCOC(c2ccccc2)c2ccccc2C1 (centres undefined)	10µM*	-17%	0%	?	-18%	29%
N=c1n(CCO)c2ccccc2n1Cc1ccccc1Cl	?	-24%	1%	-7%	22µM*	-27%
CCn1c(=O)cc(SCC(=O)NCc2cccnc2)c2ccccc21	9.3µM*	3%	-7%	4%	-17%	36%
CCCCCc1nc(-c2nonc2N)no1	150%	-17%	-13%	-5%	17%	7%
O=C(N/N=C\c1ccc(Sc2ccccn2)o1)c1cccc(F)c1	22%	-49%	16%	-11%	-3%	-5%
CC1CCCC(NC(=O)CCS(=O)(=O)c2ccc3c(c2)NC(=O)CS3)C1C (centres undefined)	13µM*	-20%	3%	0%	1%	-10%
CC1=C(C(=O)Nc2ccccc2)C2(CCCCC2)C(C#N)=C(S)N1	10µM*	-50%	13%	-1%	-9%	nt
CCOC(=O)c1c(C)n(CCNC(C)=O)c2ccc(OC)cc12	nt	29%	21%	2%	-8%	10%
CCCCNC(=O)c1cc(-c2ccc(OC)cc2)nc2n[nH]c(-c3cccc([N+](=O)[O-])c3)c12	nt	nt	nt	6%	nt	nt
CCNc1ccc(C(=O)OCC)cc1NC(=O)c1cccc(S(=O)(=O)N(C)c2ccccc2)c1	2.3µM*	-21%	2%	-12%	8.9µM*	?
CC(CNC(=O)CCn1c(=O)c2cccn2c2ccc(F)cc21)c1ccccc1 (centres undefined)	13µM*	-18%	-4%	-3%	?	?
O=C(Nc1cccc(Cl)c1Cl)Nn1cnnc1	207%	-18%	11%	?	9%	0%
O=C(Cn1nc(C(F)F)cc1C1CC1)NCCC1=CCCCC1	3.3µM*	13%	-5%	?	13%	-27%
COc1ccc(-c2nc3ccccc3c(=O)n2CCOc2c(C)cccc2C)cc1	-78%	-14%	-8%	-13%	-29%	12µM*
Cc1ccc(C2C3=C(CC(C)(C)CC3=O)N(CCN3CCOCC3)C3=C2C(=O)CC(C)(C)C3)cc1	?	18%	0%	-9%	-8%	12µM*
Cc1[nH]c2ccc(C(=O)OC(C)C(=O)NC3(C#N)CCCCC3)cc2c1C (centres undefined)	-22%	-43%	-12%	?	14µM*	?
C[C@@H](C(=O)NCc1c(F)cccc1Cl)N1C(=O)N2CCc3c([nH]c4ccccc34)[C@@]2(C)C1=O	?	21%	-28%	?	11µM*	?
Cc1ccnc(NC(=O)C2CCN(S(=O)(=O)c3ccc(C)c(C)c3)CC2)c1	-57%	-7%	-8%	-14%	?	34%
COc1cc2c(cc1OC)CN(c1ccc([N+](=O)[O-])cc1C#N)CC2	15µM*	-14%	-23%	-16%	?	-7%
COC(=O)C1=C(c2ccc(OCc3ccccc3)cc2)C[C@@H]2CC[C@H]1N2C(=O)NCc1ccc(F)cc1	nt	nt	-4%	nt	nt	nt
Cc1cc(OCCCCCNCCO)cc(C)c1Cl	13µM*	77%	5%	-9%	13µM*	nt
C=C(C(=O)c1ccccc1)C(C(=C)C(=O)c1ccccc1)c1ccc(OC)cc1	?	-26%	-4%	4%	3.5µM*	2.1µM*
Cc1ccc(CNC(=O)CCCn2c(=O)c3ccccc3n(Cc3ccccc3C)c2=O)cc1	nt	nt	nt	16%	nt	nt
Cc1ccccc1CSc1nc2cccnc2n1Cc1ccc(C(=O)NCCc2cccs2)cc1	nt	nt	nt	8%	nt	nt
CCc1nnc(SC(CC)C(=O)Nc2ccc(OC)c(Cl)c2)c2cc3occc3n12 (centres undefined)	nt	nt	nt	3%	nt	nt
SMILES	Pf growth 96h	AmpC inh no detg	AMA1 RON2 block	AmpC detergent	HCV inhibitor	Pf growth 48h
COc1ccc(CC2(CO)CCN(Cc3ccc4nsnc4c3)CC2)cc1	?	9%	1%	-2%	?	9%
COC(=O)C1=C(c2ccccc2OCc2ccccc2)C[C@@H]2CC[C@H]1N2C(=O)NC1CCN(Cc2ccccc2)CC1	?	167%	0%	4%	?	13µM*
Cc1cc(C)c2ccc(=O)n(CC(=O)N/N=C/c3ccccc3Cl)c2n1	4%	-19%	-7%	0%	-2%	2.6µM*
CCOc1ccc(C2C(C(=O)Nc3ccccc3)=C(C)Nc3nc(-c4ccccc4)nn32)cc1OC (centres undefined)	nt	nt	nt	-8%	nt	nt
COc1cc(CCN2C(=O)N[C@@H](c3cccc(C(F)(F)F)c3)C(C(C)=O)=C2C)cc(OC)c1OC	10µM*	56%	nt	2%	?	13µM*
Cc1ccc(S(=O)(=O)N2CCCCC2)cc1NC(=O)COc1ccccc1	nt	-25%	-3%	nt	?	nt
O=C(c1ccccc1)c1ccc2nc(-c3ccco3)c(-c3ccco3)nc2c1	7%	25µM*	?	4%	?	-4%
Cc1ccc2nc(NC(=O)CSc3[nH]c(=O)ncc3C)sc2c1	nt	nt	nt	1%	nt	nt
COc1cccc(C(=O)Nc2cc(C(=O)NCc3ccc(C)cc3)ccc2N2CCC3(CC2)CC(c2ccccc2)=NO3)c1	1.3µM*	-34%	-8%	?	-12%	?
Cc1ccc(C)c(N(C)S(=O)(=O)c2ccc3[nH]cc(C(=O)NCCN4CCOCC4)c(=O)c3c2)c1	nt	258%	24%	?	-15%	?
COc1ccccc1C(=O)NCCC(=O)N1CCCC(C)C1 (centres undefined)	44%	-8%	1%	0%	6%	5%
CC(NC(=O)Nc1ccc(Cl)cc1)c1ccc2c(c1)OCO2 (centres undefined)	180%	8.9µM*	-7%	?	-6%	-21%
Cc1cc2nc3s/c(=C/c4ccc(-c5ccccc5C(=O)O)o4)c(=O)n3c2cc1C	24%	-28%	-26%	-1%	-1%	12%
Cc1nn(-c2ccc(N3CCCCC3)nn2)c(C)c1CCC(=O)Nc1ccc(F)cc1F	nt	nt	nt	19%	nt	nt
COc1ccc(-c2ccc3c(N)c(C(=O)NCc4ccc(Cl)cc4)sc3n2)cc1	nt	nt	nt	13%	nt	nt
COc1ccc2oc(=O)cc(CN3CCN(C(=O)c4ccccc4Br)CC3)c2c1	nt	nt	nt	8%	nt	nt
CCn1nc(-c2ccccc2)c(-c2ccccc2)c(C(=O)OCCOC)c1=O	nt	nt	nt	4%	nt	nt
O=C(Nc1cccc(S(=O)(=O)N2CCCCC2)c1)[C@@H]1CCCN1S(=O)(=O)c1ccccc1C(F)(F)F	nt	nt	0%	nt	14µM*	nt
COC(=O)c1sc2nc(CN3CCOCC3)nc(N3CCOCC3)c2c1C	22%	-3%	17%	-12%	?	10µM*
COC(=O)/C(C#N)=C/c1c(N2CCN(c3cccc(Cl)c3)CC2)nc2c(C)cccn2c1=O	?	-9%	-11%	3%	8%	?
